Out of some 310,000 compounds screened, about 14,000 (4.5%) showed an effect of 50% or more. Effects have a minus sign here. This excerpt belongs to a sample that is enriched for strong results.
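Further: peak tail current of the secondary pulse compared with the same well before compound.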

Chain of human ether-à-go-go-related gene (hERG) potassium channel (Q12809 whole entry, looked up): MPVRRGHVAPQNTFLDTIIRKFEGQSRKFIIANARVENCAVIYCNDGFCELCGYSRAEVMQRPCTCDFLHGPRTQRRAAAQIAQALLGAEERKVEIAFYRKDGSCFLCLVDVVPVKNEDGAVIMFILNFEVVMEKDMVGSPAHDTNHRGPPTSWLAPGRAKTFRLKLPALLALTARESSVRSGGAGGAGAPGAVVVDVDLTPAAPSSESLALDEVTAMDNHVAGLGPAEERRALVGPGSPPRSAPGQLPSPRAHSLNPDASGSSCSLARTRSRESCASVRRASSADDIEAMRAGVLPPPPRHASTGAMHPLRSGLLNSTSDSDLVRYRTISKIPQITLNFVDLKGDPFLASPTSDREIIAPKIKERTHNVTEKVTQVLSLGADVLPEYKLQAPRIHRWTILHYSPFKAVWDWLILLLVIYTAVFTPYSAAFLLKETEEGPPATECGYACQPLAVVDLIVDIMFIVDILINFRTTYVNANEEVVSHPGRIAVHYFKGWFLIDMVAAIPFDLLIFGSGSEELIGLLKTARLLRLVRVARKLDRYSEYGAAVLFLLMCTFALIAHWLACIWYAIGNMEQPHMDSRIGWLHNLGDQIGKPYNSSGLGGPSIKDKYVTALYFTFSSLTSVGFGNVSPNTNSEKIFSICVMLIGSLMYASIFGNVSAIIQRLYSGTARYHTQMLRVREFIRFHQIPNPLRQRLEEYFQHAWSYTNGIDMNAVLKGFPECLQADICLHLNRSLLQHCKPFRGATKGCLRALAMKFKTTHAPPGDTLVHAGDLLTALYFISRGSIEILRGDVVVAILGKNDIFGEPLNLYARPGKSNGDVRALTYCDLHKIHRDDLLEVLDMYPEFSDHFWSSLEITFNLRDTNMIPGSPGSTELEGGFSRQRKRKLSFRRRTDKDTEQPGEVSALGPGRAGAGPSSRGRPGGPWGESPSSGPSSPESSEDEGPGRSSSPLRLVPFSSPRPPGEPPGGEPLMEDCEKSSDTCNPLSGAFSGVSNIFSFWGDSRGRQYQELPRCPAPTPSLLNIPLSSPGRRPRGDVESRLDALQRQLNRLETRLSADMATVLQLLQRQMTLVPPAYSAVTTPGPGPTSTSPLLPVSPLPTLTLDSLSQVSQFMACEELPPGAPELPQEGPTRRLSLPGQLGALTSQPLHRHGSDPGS

This experiment addresses human ether-à-go-go-related gene (hERG) potassium channel (human, UniProt Q12809). The experiment can be described thus: primary screen, population patch clamp on CHO cells stably expressing hERG; higher = less effect of the substance.
Regarding `COc1cc(OC)c(NC(=O)c2csc(C)c2)cc1Cl`, the “hERG current change (%, negative = inhibition) at 10uM” value was found to be 14.2%.

For `COc1ccc2c(C)c(CCC(=O)N3C[C@H]4C[C@@H](C3)c3cccc(=O)n3C4)c(=O)oc2c1`, the “hERG current change (%, negative = inhibition) at 10uM” value worked out at -34.9%.

Turning to `Cc1cccc(NC(=O)c2sc(NC(=O)c3ccco3)c(C#N)c2C)c1C`, the “hERG current change (%, negative = inhibition) at 10uM” value worked out at 5.79%.

Consider `COc1ccc(C)cc1S(=O)(=O)N(CC(=O)N1CCCC1)c1ccc(C)cc1`, for which the “hERG current change (%, negative = inhibition) at 10uM” value was -53%.

As for `NC(=O)c1nnn(-c2nonc2N)c1-c1ccc([N+](=O)[O-])cc1`, the “hERG current change (%, negative = inhibition) at 10uM” value is 24.7%.

For `Oc1c(Br)cc(/C=N/Nc2nncc3ccccc23)cc1Br`, the “hERG current change (%, negative = inhibition) at 10uM” value is listed as 27.8%.

On to `COCCNC(=O)CN1N=C(c2ccc(C)cc2)CCC1=O`, for which the “hERG current change (%, negative = inhibition) at 10uM” value is listed as -47.9%.

`Cc1cccc(CNc2ccc(C(CC(N)=O)NC(=O)Cc3cccc4ccccc34)cc2[N+](=O)[O-])c1` (stereo not shown): the “hERG current change (%, negative = inhibition) at 10uM” value is on record as 7.02%.

Take `CCOC(=O)C1(CCc2ccccc2)CCN(C(=O)CCc2cnccn2)CC1`: the “hERG current change (%, negative = inhibition) at 10uM” value is given as -66.5%.

Consider `CCN(CC)CCn1c(N)c(S(=O)(=O)c2ccccc2)c2nc3ccccc3nc21`, for which the “hERG current change (%, negative = inhibition) at 10uM” value stood at -49.4%.

Consider `Cc1cccc(NC(=O)CCc2ccc(S(=O)(=O)NC3CCCCC3)cc2)c1`, for which the “hERG current change (%, negative = inhibition) at 10uM” value was 14.4%.

On to `O=C(NCCCN1CCN(c2ccccc2F)CC1)Nc1ccccc1[N+](=O)[O-]`, for which the “hERG current change (%, negative = inhibition) at 10uM” value is on record as -72.1%.

Turning to `O=C(CN1CCOCC1)Nc1c(C(=O)C2CC2)oc2ccccc12`, the “hERG current change (%, negative = inhibition) at 10uM” value is -6.8%.

In the case of `Cc1ccc2ncnc(Oc3ncccc3NC(=O)C(C)(C)C)c2c1`, the “hERG current change (%, negative = inhibition) at 10uM” value amounted to 13.8%.

For the compound `CCc1cccc(C)c1NC(=O)C1CCCN(S(C)(=O)=O)C1` (stereo not shown), the “hERG current change (%, negative = inhibition) at 10uM” value is 23.6%.

As for `CN(C)CCCN(C(=O)/C=C/c1cccs1)c1nc2ccc(F)cc2s1.Cl`, the “hERG current change (%, negative = inhibition) at 10uM” value is on record as -41%.

Take `O=C(Cc1ccc(-c2ccccc2)cc1)NCCN1CCOCC1`: the “hERG current change (%, negative = inhibition) at 10uM” value is listed as 0.566%.

Regarding `CCOC(=O)[C@H]1[C@H]2COc3ccc(Cl)cc3[C@@H]2N2C(=O)c3cc(C)ccc3NC(=O)[C@@]12C`, the “hERG current change (%, negative = inhibition) at 10uM” value is 5.63%.

As to `O=c1c2c3c(sc2n(CCN2CCOCC2)c(=O)n1Cc1ccco1)CCCCC3`, the “hERG current change (%, negative = inhibition) at 10uM” value is recorded as -44.3%.

On to `O=C(Cn1nc(-c2ccc(F)cc2)ccc1=O)Nc1ccc2c(c1)OCCO2`, for which the “hERG current change (%, negative = inhibition) at 10uM” value was -0.525%.

For `O=C(C[n+]1cccc(NC(=O)c2ccccc2)c1)c1cccc([N+](=O)[O-])c1.[Br-]`, the “hERG current change (%, negative = inhibition) at 10uM” value is -76.3%.

With `COc1ccc(NC(=O)CN2CCN(CC(=O)Nc3ccc(F)cc3)CC2)c(OC)c1`, the “hERG current change (%, negative = inhibition) at 10uM” value is on record as -80.4%.

For the compound `CCOC(=O)Cc1cc(=O)c2c(=O)n(-c3ccccc3)[nH]c2[nH]1`, the “hERG current change (%, negative = inhibition) at 10uM” value is on record as 9.55%.

Regarding `O=c1oc2ccccc2c2c1ncn2CCN1CCOCC1`, the “hERG current change (%, negative = inhibition) at 10uM” value turned out to be -8.76%.

As to `CCC1(O)CC(C(=O)OC)=NN1C(=O)c1ccccc1` (stereo not shown), the “hERG current change (%, negative = inhibition) at 10uM” value is given as 7.94%.

With `Cc1cnc(C(=O)N2CCCC(N3CCN(c4ccccc4C)CC3)C2)cn1` (stereo not shown), the “hERG current change (%, negative = inhibition) at 10uM” value was 1.27%.

As for `Cc1ccc(S(=O)(=O)N2N=C3CCCCC3C2(O)C(F)(F)F)cc1` (stereo not shown), the “hERG current change (%, negative = inhibition) at 10uM” value was 4.99%.

Take `Cc1ccc(S(=O)(=O)N(C)Cc2nc(-c3ccc(Br)cc3)no2)cc1`: the “hERG current change (%, negative = inhibition) at 10uM” value is on record as 4.12%.

Turning to `Cc1cc2c(cc1C)NC(=O)CC(C(F)(F)C(F)(F)C(F)(F)F)=N2`, the “hERG current change (%, negative = inhibition) at 10uM” value is on record as 9.6%.

Regarding `CN(c1ccccc1)S(=O)(=O)c1ccc(Cl)c(C(=O)NC2=NCCS2)c1`, the “hERG current change (%, negative = inhibition) at 10uM” value turned out to be 9.14%.

As to `COc1cc2[nH]c(=O)n(CCCC(=O)N3CC=C(c4ccccc4)CC3)c(=O)c2cc1OC`, the “hERG current change (%, negative = inhibition) at 10uM” value is reported as -12.9%.

Regarding `Oc1ccc(Cl)cc1CNCc1ccc(Cl)cc1`, the “hERG current change (%, negative = inhibition) at 10uM” value is given as -3.68%.

For `O=C(NCc1ccc(F)cc1)C1CCN(C(=O)NCc2ccccc2)CC1`, the “hERG current change (%, negative = inhibition) at 10uM” value turned out to be 6.31%.

In the case of `CCOc1ccc(/C=N/NC(=O)c2cc(-c3cccn3C)n[nH]2)cc1`, the “hERG current change (%, negative = inhibition) at 10uM” value is 5.27%.

Consider `O=C(NC1CCCCC1)c1ccc(COc2ccccc2)o1`, for which the “hERG current change (%, negative = inhibition) at 10uM” value is 2.32%.

As for `Cc1ccc(-c2cc(C(=O)NCC3CCCO3)c3ccccc3n2)cc1C` (stereo not shown), the “hERG current change (%, negative = inhibition) at 10uM” value is 12.1%.

For `CCCCc1cc(=O)oc2cc(OCC(=O)N[C@@H](Cc3ccccc3)C(=O)O)ccc12`, the “hERG current change (%, negative = inhibition) at 10uM” value was 6.13%.

Regarding `CCCCCN(C(=O)CCC(=O)OCCOc1ccccc1Cl)c1c(N)n(CCCC)c(=O)[nH]c1=O`, the “hERG current change (%, negative = inhibition) at 10uM” value is recorded as -41.3%.

With `C=C(C)c1cccc(C(C)(C)NC(=O)Nc2ccc(OC)cc2)c1`, the “hERG current change (%, negative = inhibition) at 10uM” value was determined as 8.48%.

For `O=C(NC(=S)N1CCN(C/C=C/c2ccccc2)CC1)c1ccc(F)cc1`, the “hERG current change (%, negative = inhibition) at 10uM” value came out at -43.7%.

On to `CC(C)CNC(=O)c1cc([N+](=O)[O-])ccc1N1CCOCC1`, for which the “hERG current change (%, negative = inhibition) at 10uM” value is 4.47%.

`Cn1c(=O)[nH]c(=O)c2c1nc(N1CCN(CCO)CC1)n2Cc1ccccc1Cl`: the “hERG current change (%, negative = inhibition) at 10uM” value is -6.38%.

Consider `COc1ccc(C)cc1NC(=O)CN1CCN(c2ccccc2F)CC1`, for which the “hERG current change (%, negative = inhibition) at 10uM” value is recorded as -10.3%.

`O=C(Nc1ccccc1C(=O)Nc1ccncc1)c1ccc([N+](=O)[O-])cc1`: the “hERG current change (%, negative = inhibition) at 10uM” value is recorded as -4.77%.

On to `Cc1ccc(N(CCC#N)C(=O)CSc2nnc3ccccn23)cc1`, for which the “hERG current change (%, negative = inhibition) at 10uM” value is given as -8.44%.

Turning to `CC1c2[nH]c3ccccc3c2CCN1S(C)(=O)=O` (stereo not shown), the “hERG current change (%, negative = inhibition) at 10uM” value is listed as 3.54%.

As to `O=C(NCC(=O)N(c1cccc(F)c1)C(C(=O)NCC1CCCO1)c1ccccc1)c1ccco1` (stereo not shown), the “hERG current change (%, negative = inhibition) at 10uM” value turned out to be 6.26%.

In the case of `CC(C)N1CCN(Cc2cccc([N+](=O)[O-])c2)CC1`, the “hERG current change (%, negative = inhibition) at 10uM” value was -2.13%.

For the compound `O=c1[nH]c(=O)n(-c2ccccc2F)c(O)c1C=NCCC1=CCCCC1`, the “hERG current change (%, negative = inhibition) at 10uM” value amounted to 25.6%.

For `CCOc1ccc(N2C(=O)CC(NCCNc3ccc([N+](=O)[O-])cn3)C2=O)cc1` (stereo not shown), the “hERG current change (%, negative = inhibition) at 10uM” value is reported as -77.5%.

Regarding `COc1ccc(C(C)(C)C)cc1NC(=S)NCCN1CCOCC1`, the “hERG current change (%, negative = inhibition) at 10uM” value is recorded as 1.38%.

Consider `O=C(NCC1CCN(C(=O)c2cccc([N+](=O)[O-])c2)CC1)c1cccc([N+](=O)[O-])c1`, for which the “hERG current change (%, negative = inhibition) at 10uM” value was -53.5%.

On to `O=C1NC(=Nc2ccccc2)c2ccc([N+](=O)[O-])cc21`, for which the “hERG current change (%, negative = inhibition) at 10uM” value is listed as 3.21%.

Regarding `C/C(=N/NC(=O)c1cccs1)c1c(C)[nH]n(-c2nc3ccccc3s2)c1=O`, the “hERG current change (%, negative = inhibition) at 10uM” value was found to be 7.38%.

On to `COc1ccc(CNCCc2cccc(F)c2)c2ccccc12.O=C(O)C(=O)O`, for which the “hERG current change (%, negative = inhibition) at 10uM” value is reported as -74%.

Take `CCN(C(=O)COC(=O)c1cc(-c2ccc(C)o2)nc2ccccc12)C1CCS(=O)(=O)C1` (stereo not shown): the “hERG current change (%, negative = inhibition) at 10uM” value is reported as -66.7%.

In the case of `O=C(COc1ccccc1)NCC(=O)N1CCCCCC1`, the “hERG current change (%, negative = inhibition) at 10uM” value is reported as 7.21%.

With `CCOC(=O)C1CCCN(C(=O)CCC(=O)Nc2ccc3nc(N4CCOCC4)cc(C)c3c2)C1` (stereo not shown), the “hERG current change (%, negative = inhibition) at 10uM” value is -23.7%.

Turning to `COc1ccc(C2N(c3cc(Cl)ccc3OC)C(=O)C3CCCN32)cc1OC` (stereo not shown), the “hERG current change (%, negative = inhibition) at 10uM” value is on record as -4.91%.

On to `O=C(c1cc2sccc2n1Cc1ccccc1)N1CCCc2ccccc21`, for which the “hERG current change (%, negative = inhibition) at 10uM” value is 1.8%.

For the compound `Cc1ccc(NC(=O)NCC2CCN(Cc3cc(C)ccc3Cl)CC2)c(C)c1`, the “hERG current change (%, negative = inhibition) at 10uM” value is reported as -58.3%.

Values taken from PMC4336329 (PLoS ONE, 2015).
